The panel holds about 83,000 compounds, 20% with a hit somewhere; the sample as a whole holds those more often.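 Note: values are percent growth. 100 is the growth of untreated cells, values between 100 and 0 indicate rising inhibition; between -100 and 0 indicates cell death.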 Calls of active or inactive are those of the source. How the source made its calls: active means growth percent below 10; inactive means the rest.
The molecules below were run on NCI-H226 lung (assay: NCI-60 one-dose screen, 48 h (100 = growth as untreated, 0 = no growth, -100 = all killed)). Conditions: 10 µM unless noted.

Row | SMILES | growth
1 | COc1cc(C(=O)n2nc(N3CCN(C)CC3)c3cc(N)ccc32)cc(OC)c1OC | 47.6% (inactive)
2 | O=C1N[C@@H]2NC(=[N+]3CCOCC3)N[C@@H]2N1 | 94.8% (inactive)
3 | N#Cc1c(N)nnn1Cc1cc(=O)oc2c1ccc1ccccc12 | 83.9% (inactive)
4 | COc1cc(OC)cc(C2=C3CC[C@@H]4[C@H](CC[C@]5(C)C(=O)CC[C@@H]45)C3=CC3C(O)c4cccnc4N4C(=O)COC234)c1 (some centres not stated) | 102% (inactive)
5 | C=C(C)[C@@H]1CC[C@]2(C(=O)N3CCN(C)CC3)CC[C@]3(C)[C@H](CC[C@@H]4[C@@]5(C)CC(=C/c6ccncc6)/C(=N/O)C(C)(C)[C@@H]5CC[C@]43C)[C@@H]12 | 88.4% (inactive)
6 | CN1CCN(Cc2ccc3c(NNC(=O)c4ccccc4)nc4cc(F)ccc4n23)CC1 | 12.6% (inactive)
7 | CCOC(=O)c1c2c(n3ccc(C)cc13)C(=O)c1ccccc1C2=O | 98.1% (inactive)
8 | CCCC(=O)NC(c1ccc2c(c1)OCO2)c1ccc2cccnc2c1O (configuration not stated) | 12.2% (inactive)
9 | Cc1nc2sc(C(=O)Nc3ccccc3)c(N)c2cc1C(=O)c1ccccc1 | 31.3% (inactive)
10 | COC(=O)c1ccc2c(c1)C(=O)c1c-2n(CCCN)c(=O)c2cc([N+](=O)[O-])ccc12 | -73.4% (active)
11 | CO[C@]12C=C/C(=C(/C(=O)OCc3cccnc3)C(=O)CCCCCCCC[C@@]3(OC)C=C/C(=C(/C(=O)OCc4cccnc4)C(=O)CCCCCCCC1)O3)O2 | -45.6% (active)
12 | Brc1c2c(c(Br)c3ccccc13)CCCC2 | 85.8% (inactive)
